From paper PMC4336329 (PLoS ONE, 2015) come the findings set out here.

Structures are written as SMILES. Screen size: about 310,000 compounds; about 14,000 (4.5%) showed an effect of 50% or more. The effect is printed as a negative number. Only a selection was taken, and strong results are over-represented in it overall.
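Note: peak tail current of the secondary pulse compared with the same well before compound.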

For this assay, the target named is human ether-à-go-go-related gene (hERG) potassium channel (human, UniProt Q12809). In words: primary screen, population patch clamp on CHO cells stably expressing hERG; higher = less effect of the substance.
human ether-à-go-go-related gene (hERG) potassium channel, sequence (Q12809 whole entry, looked up): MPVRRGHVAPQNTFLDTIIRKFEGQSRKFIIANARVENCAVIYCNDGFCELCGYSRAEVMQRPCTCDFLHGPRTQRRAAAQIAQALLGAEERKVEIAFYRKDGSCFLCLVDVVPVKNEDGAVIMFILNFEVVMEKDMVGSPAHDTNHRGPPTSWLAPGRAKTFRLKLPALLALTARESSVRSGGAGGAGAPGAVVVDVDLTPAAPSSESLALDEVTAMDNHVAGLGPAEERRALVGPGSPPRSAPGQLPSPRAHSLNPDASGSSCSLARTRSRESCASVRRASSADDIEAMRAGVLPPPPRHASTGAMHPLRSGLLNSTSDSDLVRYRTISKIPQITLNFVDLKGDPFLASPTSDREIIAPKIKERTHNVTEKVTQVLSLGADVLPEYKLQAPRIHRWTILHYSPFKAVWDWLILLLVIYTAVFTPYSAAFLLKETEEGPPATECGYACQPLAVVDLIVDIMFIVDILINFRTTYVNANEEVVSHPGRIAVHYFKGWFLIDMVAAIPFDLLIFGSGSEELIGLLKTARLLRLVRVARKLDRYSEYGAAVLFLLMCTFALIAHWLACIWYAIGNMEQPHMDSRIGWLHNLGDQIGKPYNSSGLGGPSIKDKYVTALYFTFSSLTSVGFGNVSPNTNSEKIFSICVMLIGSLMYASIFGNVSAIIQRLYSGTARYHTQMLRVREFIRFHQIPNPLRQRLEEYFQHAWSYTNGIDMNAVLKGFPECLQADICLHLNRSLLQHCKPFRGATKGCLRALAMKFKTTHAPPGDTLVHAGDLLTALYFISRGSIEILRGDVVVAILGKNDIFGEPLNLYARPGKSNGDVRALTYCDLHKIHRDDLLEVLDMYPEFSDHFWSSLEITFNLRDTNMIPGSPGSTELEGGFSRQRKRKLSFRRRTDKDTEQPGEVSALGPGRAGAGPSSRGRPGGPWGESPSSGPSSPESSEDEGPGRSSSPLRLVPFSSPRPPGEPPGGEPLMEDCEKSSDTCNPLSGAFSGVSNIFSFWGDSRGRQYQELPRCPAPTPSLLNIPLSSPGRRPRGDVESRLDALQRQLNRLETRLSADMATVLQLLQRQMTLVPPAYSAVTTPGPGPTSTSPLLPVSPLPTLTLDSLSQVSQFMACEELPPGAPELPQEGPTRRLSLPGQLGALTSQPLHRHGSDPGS
In the case of `COc1ccc(CCNC(=O)c2cccc(S(=O)(=O)N3CCOCC3)c2)cc1OC`, the “hERG current change (%, negative = inhibition) at 10uM” value was determined as 1.15%.
Under `Cc1ccc(C)c(NC(=O)CN(C)C(=O)[C@@H](NC(=O)c2ccc(C(C)(C)C)cc2)C(C)C)c1` stands -16.5%; under `C=CCOc1ccccc1CN1CCC(n2nccc2NC(=O)C2CCOC2)CC1` (stereo not drawn), -21.5%; under `COc1cc2c(cc1OC)C(c1cccs1)N(C(=O)c1ccc(S(=O)(=O)N(C)C)cc1)CC2` (stereo not drawn), -72.6%.
Then `O=C(Nc1ccc(F)cc1)Nc1ccc2ccccc2n1`, with 14.2%; and `CC(=O)c1cccc(CN2CCC(CO)(CCCc3ccccc3)CC2)c1`, with -63.9%; and `Cc1ccccc1OCC(O)CN1CCN(C)CC1.Cl` (stereo not drawn), with -0.704%.
Under `CC(Oc1ccc2c3c(c(=O)oc2c1)CCCC3)C(=O)NCCCn1ccnc1` (stereo not drawn) stands -2.45%.
For the compound `Cc1ccccc1N1C(=O)CSC1=C(C#N)C#N`, the “hERG current change (%, negative = inhibition) at 10uM” value stood at 18.3%.
Then `COc1ccc(-c2nc(CN3CCN(c4ncccn4)CC3)c(C)o2)cc1C`, with -21.1%; and `CCCC(=O)Nc1ccc(N2CCCCC2)cc1`, with -8.42%; and `O=C(c1cc(=O)[nH]c2ccccc12)N1CCN(c2ccc([N+](=O)[O-])cc2)CC1`, with -65.1%.
Under `O=C(Cc1ccc(F)cc1)NCCS(=O)(=O)N1CCN(c2ccccc2)CC1` stands 5.42%; under `Cc1cc(Cl)c(OCCOCCN2CCNCC2)c(Cl)c1.O=C(O)C(=O)O`, -7.47%; under `CC(C)(C)c1ccc(O)c(N)c1`, 8.01%.
Regarding `CCC(C)Cn1c(C(C)O)nc2ccccc21` (stereo not drawn), the “hERG current change (%, negative = inhibition) at 10uM” value was 0.00748%.
Then `Cc1ccc(CNC(=O)c2ccc3c(=O)n(CC4CCCO4)c(=S)[nH]c3c2)cc1` (stereo not drawn), with -9.6%.
As for `COc1cc(C(=O)OCC(=O)N2CC(C)OC(C)C2)cc(OC)c1OC` (stereo not drawn), the “hERG current change (%, negative = inhibition) at 10uM” value is on record as 33%.
Under `O=C(NCCN1CCOCC1)C1CCC(=O)N1Cc1ccc(F)cc1` (stereo not drawn) stands 1.05%; under `CCc1c(C)sc(NC(=O)c2cc(-c3cc(OC)ccc3OC)on2)c1C#N`, 3.3%.
Under `O=C(c1ccc(CS(=O)Cc2ccc(Cl)cc2)o1)N1CCN(c2ccccn2)CC1` (stereo not drawn) stands -61.2%; under `O=C(CN1CCC(c2nc3ccccc3[nH]2)CC1)NCc1ccc2c(c1)OCO2`, -84.3%; under `COc1ccc(/C=N/NC(=O)c2ccccc2NC(=O)c2ccco2)c(OC)c1`, 15.3%.
Under `Cc1nc2ccccc2c(=O)n1Cc1ccc([N+](=O)[O-])cc1` stands -74.4%; under `COC(=O)[C@H](CC(C)C)NC(=O)N1CCC(C)CC1`, 16.7%; under `COc1ccc(-c2csc3nc(-c4ccccc4OC)oc(=O)c23)cc1`, 19.1%.
With `CCCCCCn1c(CN2CCCCC2)nc2c1c(=O)n(C)c(=O)n2C`, the “hERG current change (%, negative = inhibition) at 10uM” value is reported as -35.7%.
In the case of `CCn1cc(CNC(=O)C2CCC(=O)N(Cc3ccccc3F)C2)cn1` (stereo not drawn), the “hERG current change (%, negative = inhibition) at 10uM” value came out at 8.25%.
Then `COC(=O)C1=C(C(=O)OC)[C@@H]2N(C)c3ccc(OC)cc3[C@@]23C[C@@H](C(=O)OC)N(C(=O)c2ccco2)C3=N1`, with -50.6%; and `CN(Cc1cc2ccccc2[nH]c1=O)C(=O)COc1ccccc1`, with -8.32%.
Consider `CCCn1c(CN2CCN(C(=O)c3ccco3)CC2)nc2c1c(=O)n(C)c(=O)n2C`, for which the “hERG current change (%, negative = inhibition) at 10uM” value turned out to be -10.3%.
Under `O=C(NC1CC1)C1CCN(c2nc3ccccc3s2)CC1` stands -5.63%; under `COc1ccc(-c2nc(CN3CCC(C(=O)N4CCOCC4)CC3)c(C)o2)cc1C`, -6.98%; under `COc1ccc(C2C(C(=O)c3ccc(C)o3)=C(O)C(=O)N2Cc2ccco2)cc1OC` (stereo not drawn), 21%.
With `CC(CCc1ccc(O)cc1)NCCC(c1ccccc1)c1ccccc1` (stereo not drawn), the “hERG current change (%, negative = inhibition) at 10uM” value is -76.1%.
Under `Cc1cccc(NC(=O)N2CCCCCC2)c1` stands -8.87%; under `CCC(CC)C(=O)N1CCN(Cc2nc3ccccc3c(=O)[nH]2)CC1`, -11.3%.
Then `Cn1nc(-c2ccccc2F)c2cc(C(=O)Nc3ccc4c(c3)OCCO4)sc21`, with 14.8%; and `Cc1cccc(-c2nn(-c3ccccc3)cc2C(=O)NCC(c2cccs2)N2CCOCC2)c1` (stereo not drawn), with -4.33%; and `N#Cc1ccsc1NC(=O)CN1CCCCCC1`, with -3.42%.
On to `COc1ccc(OC)c(CN2CCCC(C(=O)c3ccccc3SC)C2)c1` (stereo not drawn), for which the “hERG current change (%, negative = inhibition) at 10uM” value is listed as -75.9%.
Take `CCCc1ccc(C(=O)O/N=C(\N)c2ccccn2)cc1`: the “hERG current change (%, negative = inhibition) at 10uM” value is on record as -0.642%.
For the compound `COc1ccc(CNC(=O)CCC(=O)N2CCN(S(=O)(=O)c3ccc(Cl)cc3)CC2)cc1`, the “hERG current change (%, negative = inhibition) at 10uM” value amounted to 22.3%.
Then `COc1ccc(C(=O)N/N=C\c2ccoc2)cc1`, with 20.8%.
Then `O=C(NCc1ccco1)c1cccn2c(=O)c3c4c(sc3nc12)CCCC4`, with 13.6%.
